From PubChem BioAssay AID1159580 (chemical genetic matrix, 2015)
Screen size: about 5,500 compounds; about 2,000 (36%) were called active. Another 18% or so got no clear call; they are omitted. No stated cut-off is given here; in the data, active means normalized growth mostly below about 0.91 (no sharp cut-off); inconclusive means no clear call, values can overlap the other calls; inactive means mostly above about 0.92. This is one part of the list.

Assay: chemical genetic growth profiling, strain panel (AID 1159580);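 further: tested at 20 µM; growth read once vehicle control cultures reached saturation at 30 °C; 1 = growth at the plate median or of vehicle wells; lower values mean less growth of the strain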
Conditions: S. cerevisiae deletion strains, growth OD

Measured: normalized growth

CC(=O)Oc1cc2c(c(C)c1OC(C)=O)CC1OC13C2(C)CCC1(C)C2CC(C)(C(=O)O)CCC2(C)CCC13C (configuration not stated)
inactive: locus YAL021C, strain ccr4, active compounds read low 0.988 | locus YAL026C, strain drs2, active compounds read low 1.04 | locus YAL030W, strain snc1, active compounds read low 1.01 | locus YBL061C, strain skt5, active compounds read low 1.04 | locus YBR009C, strain hhf1, active compounds read low 1 | locus YBR021W, strain FUR4, active compounds read low 0.99 | locus YBR023C, strain chs3, active compounds read low 1.01 | locus YBR171W, strain sec66, active compounds read low 1.02 | locus YBR229C, strain ROT2, active compounds read low 1.01 | locus YBR231C, strain swc5, active compounds read low 1.04 | locus YBR279W, strain paf1, active compounds read low 1.02 | locus YCL011C, strain gbp2, active compounds read low 1.01 | locus YCL016C, strain dcc1, active compounds read low 1 | locus YCL029C, strain bik1, active compounds read low 1.03 | locus YCL069W, strain vba3, active compounds read low 1.03 | locus YCR088W, strain abp1, active compounds read low 1.01 | locus YDL005C, strain med2, active compounds read low 1.02 | locus YDL035C, strain GPR1, active compounds read low 0.993 | locus YDL040C, strain nat1, active compounds read low 1.02 | locus YDL074C, strain BRE1, active compounds read low 1.02 | locus YDL101C, strain DUN1, active compounds read low 1.01 | locus YDL185W, strain tfp1, active compounds read low 1.04 | locus YDL192W, strain arf1, active compounds read low 1.02 | locus YDR001C, strain nth1, active compounds read low 1.01 | locus YDR069C, strain doa4, active compounds read low 1.01 | locus YDR101C, strain arx1, active compounds read low 1.03 | locus YDR137W, strain rgp1, active compounds read low 1.02 | locus YDR159W, strain sac3, active compounds read low 1.05 | locus YDR162C, strain NBP2, active compounds read low 1 | locus YDR195W, strain ref2 1.02 | locus YDR297W, strain sur2, active compounds read low 1.02 | locus YDR318W, strain mcm21, active compounds read low 1.02 | locus YDR334W, strain swr1, active compounds read low 1.01 | locus YDR335W, strain msn5, active compounds read low 1.02 | locus YDR388W, active compounds read low 1.02 | locus YDR392W, strain spt3, active compounds read low 0.919 | locus YDR502C, strain sam2, active compounds read low 1.01 | locus YEL003W, strain gim4, active compounds read low 1.01 | locus YEL037C, strain rad23, active compounds read low 1.01 | locus YEL061C, strain CIN8 (second series), active compounds read low 1.02 | locus YEL061C, strain CIN8, active compounds read low 1.01 | locus YER015W, strain faa2, active compounds read low 1.02 | locus YER016W, strain bim1, active compounds read low 1.02 | locus YER110C, active compounds read low 1.03 | locus YER111C, strain swi4, active compounds read low 1 | locus YER155C, strain BEM2 (second series), active compounds read low 1.01 | locus YER155C, strain BEM2, active compounds read low 0.99 | locus YER167W, strain BCK2, active compounds read low 1.01 | locus YFR010W, strain ubp6, active compounds read low 1.03 | locus YGL078C, strain dbp3, active compounds read low 0.99 | locus YGL086W, strain mad1, active compounds read low 1.02 | locus YGL167C, strain pmr1, active compounds read low 1 | locus YGL173C, strain kem1, active compounds read low 1.02 | locus YGL227W, strain vid30, active compounds read low 1.02 | locus YGL240W, strain doc1, active compounds read low 1.02 | locus YGL248W, strain PDE1, active compounds read low 0.999 | locus YGL253W, strain hxk2, active compounds read low 1.03 | locus YGR135W, strain pre9, active compounds read low 1.03 | locus YGR252W, strain gcn5, active compounds read low 0.989 | locus YHR013C, strain ard1, active compounds read low 1.01 | locus YHR027C, strain rpn1, active compounds read low 1.01 | locus YHR030C, strain SLT2, active compounds read low 1.02 | locus YHR079C, strain IRE1 (second series), active compounds read low 1.04 | locus YHR094C, strain hxt1, active compounds read low 1.04 | locus YHR129C, strain ARP1, active compounds read low 1.01 | locus YHR142W, strain chs7, active compounds read low 1.01 | locus YHR200W, strain rpn10, active compounds read low 1.04 | locus YIL066C, strain RNR3, active compounds read low 0.998 | locus YIL073C, strain SPO22, active compounds read low 1.02 | locus YIL125W, strain kgd1, active compounds read low 1.01 | locus YIR030C, strain dcg1, active compounds read low 1.04 | locus YJL092W, strain hpr5, active compounds read low 1.02 | locus YJL095W, strain BCK1 (second series), active compounds read low 1.03 | locus YJL095W, strain BCK1, active compounds read low 0.998 | locus YJL115W, strain asf1, active compounds read low 1.01 | locus YJL129C, strain trk1, active compounds read low 1.02 | locus YJL134W, strain LCB3, active compounds read low 1.01 | locus YJL154C, strain vps35, active compounds read low 1.01 | locus YJL164C, strain tpk1, active compounds read low 0.989 | locus YJL166W, strain qcr8, active compounds read low 1.01 | locus YJL168C, strain set2, active compounds read low 1.03 | locus YJL187C, strain SWE1 (second series), active compounds read low 0.992 | locus YJR043C, strain POL32, active compounds read low 1 | locus YKL009W, strain mrt4, active compounds read low 0.927 | locus YKL068W, active compounds read low 1.03 | locus YKL085W, strain MDH1 (second series), active compounds read low 1 | locus YKL085W, strain MDH1, active compounds read low 1 | locus YKL160W, strain elf1, active compounds read low 1 | locus YKL190W, strain CNB1, active compounds read low 1 | locus YKR001C, strain vps1, active compounds read low 0.993 | locus YKR026C, strain gcn3, active compounds read low 1.02 | locus YKR091W, strain srl3, active compounds read low 1.01 | locus YLL001W, strain dnm1, active compounds read low 1.03 | locus YLL026W, active compounds read low 1.01 | locus YLL041C, strain sdh2, active compounds read low 1.01 | locus YLR027C, strain aat2, active compounds read low 1.01 | locus YLR039C, strain RIC1, active compounds read low 0.893 | locus YLR058C, strain SHM2, active compounds read low 1 | locus YLR102C, strain apc9, active compounds read low 1.03 | locus YLR221C, strain rsa3, active compounds read low 1.03 | locus YLR258W, strain gsy2, active compounds read low 1.02 | locus YLR262C, strain YPT6 (second series), active compounds read low 1.02 | locus YLR262C, strain YPT6, active compounds read low 0.853 | locus YLR268W, strain sec22, active compounds read low 1.04 | locus YLR320W, strain mms22, active compounds read low 1.03 | locus YLR330W, strain CHS5, active compounds read low 1.01 | locus YLR342W, strain FKS1 (second series), active compounds read low 1 | locus YLR342W, strain FKS1, active compounds read low 1.02 | locus YLR357W, strain rsc2, active compounds read low 1.01 | locus YLR370C, strain arc18, active compounds read low 1.01 | locus YLR371W, strain rom2, active compounds read low 1.05 | locus YLR384C, strain iki3, active compounds read low 1 | locus YLR418C, strain cdc73, active compounds read low 1 | locus YML016C, strain PPZ1, active compounds read low 1.01 | locus YML032C, strain rad52, active compounds read low 1.03 | locus YML120C, strain ndi1, active compounds read low 1.02 | locus YML124C, strain tub3, active compounds read low 1.02 | locus YMR058W, strain fet3, active compounds read low 1.03 | locus YMR078C, strain ctf18, active compounds read low 1.04 | locus YMR125W, strain sto1, active compounds read low 0.985 | locus YMR129W, active compounds read low 1.01 | locus YMR205C, strain PFK2, active compounds read low 0.988 | locus YMR223W, strain ubp8, active compounds read low 1.05 | locus YMR231W, strain pep5, active compounds read low 1.01 | locus YMR263W, strain SAP30, active compounds read low 1.01 | locus YMR307W, strain GAS1, active compounds read low 0.949 | locus YNL067W, strain RPL9B, active compounds read low 1 | locus YNL071W, strain lat1, active compounds read low 1.01 | locus YNL153C, strain GIM3, active compounds read low 1 | locus YNL209W, strain ssb2, active compounds read low 0.994 | locus YNL233W, strain BNI4, active compounds read low 1.02 | locus YNL248C, strain rpa49, active compounds read low 1.06 | locus YNL250W, strain rad50, active compounds read low 1.02 | locus YNL271C, strain bni1, active compounds read low 1.03 | locus YNL298W, strain CLA4, active compounds read low 0.994 | locus YNL307C, strain MCK1, active compounds read low 1.03 | locus YNL322C, strain KRE1 (second series), active compounds read low 0.994 | locus YNR049C, strain mso1, active compounds read low 1.04 | locus YNR052C, strain pop2, active compounds read low 1.01 | locus YOL006C, strain TOP1, active compounds read low 0.964 | locus YOL012C, strain htz1 1.11 | locus YOL147C, strain pex11, active compounds read low 1.04 | locus YOR001W, strain rrp6, active compounds read low 1.02 | locus YOR061W, strain CKA2, active compounds read low 1.02 | locus YOR069W, strain VPS5, active compounds read low 1.01 | locus YOR070C, strain gyp1, active compounds read low 1.04 | locus YOR080W, strain dia2, active compounds read low 1.02 | locus YOR083W, strain WHI5, active compounds read low 1.01 | locus YOR106W, strain vam3, active compounds read low 1.01 | locus YOR136W, strain idh2, active compounds read low 1.02 | locus YOR144C, strain elg1, active compounds read low 1.03 | locus YOR184W, strain ser1, active compounds read low 0.994 | locus YOR265W, strain rbl2, active compounds read low 1.01 | locus YOR270C, strain vph1, active compounds read low 1.05 | locus YOR290C, strain snf2, active compounds read low 0.994 | locus YOR316C, strain cot1, active compounds read low 1.03 | locus YPL051W, strain arl3, active compounds read low 1.02 | locus YPL055C, strain LGE1, active compounds read low 1.01 | locus YPL078C, strain atp4, active compounds read low 0.99 | locus YPL106C, strain sse1, active compounds read low 1.03 | locus YPL240C, strain hsp82, active compounds read low 1.01 | locus YPL241C, strain CIN2, active compounds read low 1 | locus YPR119W, strain clb2, active compounds read low 1.02 | locus YPR141C, strain kar3, active compounds read low 1.02 | locus YPR163C, strain tif3, active compounds read low 1.04 | locus YPR167C, strain met16, active compounds read low 1.02 | strain wtn01, active compounds read low 1.01
